# Data from PubChem BioAssay (EPA / NIEHS).
# “And” between values parts separate entries of the source, which are not always exact repeats. Identical values can stand only once. More than one record can exist for a structure, and the calls need not agree. The source made the active and inactive calls. Rule for the calls: active = hit-call score of the fitted dose curve at least 0.9, where 1 is the maximum; inactive = score below 0.9.
# Biological target: Hepatocyte nuclear factor 6 (Homo sapiens) (UniProt Q9UBC0)
# Assay: ATG_HNF6_CIS: Attagene CIS-FACTORIAL HepG2 Assay for human Hepatocyte Nuclear Factor 6 (HNF6) (AID 2282952)
# Details: HepG2 Attagene cis-factorial HNF6 reporter transcription; actives raise or lower the signal
# Procedure: ATG_CIS is a cell-based, multiplexed-readout assay that uses HepG2, a human liver cell line, with measurements taken at 24 hours after chemical dosing in a 24-well plate.ATG_HNF6_CIS is one of 52 assay component(s) measured or calculated from the ATG_CIS assay. It is designed to make measurements of mRNA induction, a form of inducible reporter, as detected with fluorescence intensity signals by Reverse transcription polymerase chain reaction (RT-PCR) and Capillary electrophoresis technology.Data from the assay component ATG_HNF6_CIS was analyzed into 1 assay endpoint. This assay endpoint, ATG_HNF6_CIS, was analyzed with bidirectional fitting relative to DMSO as the negative control and baseline of activity. Using a type of inducible reporter, measures of mRNA for gain or loss-of-signal activity can be used to understand the reporter gene at the transcription factor-level as they relate to the gene ONECUT1. Furthermore, this assay endpoint can be referred to as a primary readout, because this assay has produced multiple assay endpoints where this one serves a reporter gene function. To generalize the intended target to other relatable targets, this assay endpoint is annotated to the dna binding intended target family, where the subfamily is homeobox protein.
# Human liver HepG2 cells are transiently transfected with multiple reporter transcription units (MRTUs) in 6-well plates using FuGene 6 reagent (Roche; 3 ml FuGene/1 mg DNA). The MRTU constructs are regulated by a cis-regulating element (promoter). […] A major difference between the CIS and TRANS system is that in CIS activities of endogenous TFs are measured, whereas the TRANS assay evaluates changes in activities of exogenous, chimeric NR-Gal4 proteins. […] At the end of 24 hour incubation, total RNA was isolated using TriZol reagent (Invitrogen). The isolated RNA is then reverse-transcribed using oligo(dT) primer and Mo-MLV reverse transcriptase (Invitrogen) with DNAse I (Ambion) treatment for 30 min. The one-tenth of the produced cDNA was amplified by PCR using Taq DNA polymerase (Invitrogen) and two reporter sequence-specific primers. The PCR products were fluorescently labeled by primer extension with 6-arboxyfluorescein (6-FAM) 5'-labeled reporter sequence-specific primer (2 min at 95 C, 20 s at 68 C and 10 min at 72 C) and these products were digested with 5U of HpaI (New England Biolabs) for 2h at 37 C. The fragments were purified using Qiaquick PCR columns (Qiagen), analyzed on an ABI 3130xL genetic analyzer (Applied Biosystems) with peak positions identified by using a set of X-rhodamine (ROX)-labeled MapMarker1000 molecular weight standards (BioVentures). The raw capillary electrophoresis data was processed using Attagraph software (Attagene).
# Chain of Hepatocyte nuclear factor 6 (Homo sapiens) (Q9UBC0 whole entry, looked up): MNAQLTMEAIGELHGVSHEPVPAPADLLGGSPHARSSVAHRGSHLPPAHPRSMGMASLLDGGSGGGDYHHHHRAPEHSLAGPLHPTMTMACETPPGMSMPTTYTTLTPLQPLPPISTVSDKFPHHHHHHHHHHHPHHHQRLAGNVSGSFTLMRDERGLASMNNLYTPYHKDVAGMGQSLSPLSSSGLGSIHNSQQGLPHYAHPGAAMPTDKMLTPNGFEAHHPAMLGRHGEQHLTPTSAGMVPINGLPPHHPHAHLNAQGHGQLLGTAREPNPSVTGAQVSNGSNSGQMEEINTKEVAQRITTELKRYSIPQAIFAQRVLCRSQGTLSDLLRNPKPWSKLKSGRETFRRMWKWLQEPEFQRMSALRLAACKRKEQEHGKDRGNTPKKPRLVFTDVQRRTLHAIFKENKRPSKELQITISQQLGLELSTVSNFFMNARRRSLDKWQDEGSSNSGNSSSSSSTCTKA
Structure (SMILES),outcome,AC50
Sc1ccccc1,inactive,
O=NN(c1ccccc1)c1ccccc1,inactive,
ClC1=C(Cl)[C@]2(Cl)[C@@H]3[C@@H]4C[C@@H]([C@H]5O[C@@H]45)[C@@H]3[C@@]1(Cl)C2(Cl)Cl,inactive,
O=C(NC(=O)c1c(F)cccc1F)Nc1cc(Cl)c(OC(F)(F)C(F)F)c(Cl)c1,inactive,
O=C(N[C@H]1CN2CCC1CC2)c1cc2ccoc2cn1,inactive,
Nc1ccc(-c2ccc(N)cc2)cc1,inactive,
C=CC(=O)NCNC(=O)C=C,inactive,
NS(=O)(=O)C(F)(F)C(F)(F)C(F)(F)C(F)(F)C(F)(F)C(F)(F)C(F)(F)C(F)(F)F,inactive,96.7 µM (active)
O=C(O)C(F)(F)C(F)(F)C(F)(F)C(F)(F)C(F)(F)C(F)(F)C(F)(F)C(F)(F)F,inactive,
O=C(NC(=O)c1cc(F)c(F)cc1Cl)Nc1cc(F)ccc1N1CCC(C(=O)O)CC1,inactive,
O=C(O)C(F)(F)C(F)(F)C(F)(F)C(F)(F)C(F)(F)F,inactive,
CN(C)CCO,inactive,
CCC(=O)O[C@H]1CC[C@H]2[C@@H]3CCC4=CC(=O)CC[C@]4(C)[C@H]3CC[C@]12C,inactive,169 µM (active) and 187 µM (active)
O=C(O)C(F)(F)C(F)(F)C(F)(F)C(F)(F)C(F)(F)C(F)(F)C(F)(F)C(F)(F)C(F)(F)F,inactive,58.9 µM (active)
ClC1=C(Cl)[C@]2(Cl)[C@@H]3[C@H]4C[C@H]([C@@H]5O[C@H]45)[C@@H]3[C@@]1(Cl)C2(Cl)Cl,inactive,
N#Cc1ccc(N(CC(N)=O)CC(F)(F)F)cc1C(F)(F)F,inactive,
CCNc1nc(NC(C)C)nc(SC)n1,inactive,

Structure (SMILES),outcome,AC50
Cc1ccccc1CO[C@@H]1C[C@@]2(C(C)C)CC[C@]1(C)O2,inactive,
Cc1ccccc1[N+](=O)[O-],inactive,
Cc1cc2c3c(c1)C(c1ccccc1)=N[C@@H](NC(=O)c1ccncc1)C(=O)N3CC2,inactive,
ClC(Cl)=C(c1ccc(Cl)cc1)c1ccc(Cl)cc1,inactive,
CC1=C2C[C@H]3[C@@H](CC=C4C[C@@H](O)CC[C@@]43C)[C@@H]2CC[C@]12O[C@@H]1C[C@H](C)CN[C@H]1[C@H]2C,inactive,
ClC1=C(Cl)[C@]2(Cl)[C@@H]3[C@@H](Cl)[C@H]4O[C@H]4[C@@H]3C1(Cl)C2(Cl)Cl,inactive,
CCCCCCCCCc1ccc(O)cc1,inactive,145 µM (active)
CC(C)(c1ccccc1)c1ccc(O)cc1,inactive,
CCOC(=O)C(O)(c1ccc(Cl)cc1)c1ccc(Cl)cc1,inactive,
CCCCCCCCOC(=O)c1ccccc1C(=O)OCCCCCCCC,inactive,
Oc1ccc(C(c2ccc(O)cc2)(C(F)(F)F)C(F)(F)F)cc1,inactive,
Oc1c(Cl)c(Cl)c(Cl)c(Cl)c1Cl,inactive,25.9 µM (active)
C1CC2OC2CC1C1CO1 (stereo not given),inactive,
CCOCCOC(C)=O,inactive,
c1ccc(-c2ccccc2)cc1,inactive,
Cc1cc(O)ccc1Cl,inactive,
CCC(C)(c1ccc(O)cc1)c1ccc(O)cc1,inactive,51.8 µM (active)
